In the library only some 2.4% were active in any assay of this set; here they are far more common.
SmPrx2 inh: Schistosoma Mansoni Peroxiredoxins (Prx2) | Schistosoma mansoni peroxiredoxin 2 (Prx2) | S. mansoni Prx2 activity coupled to TGR/GSH (TGR is thioredoxin glutathione reductase), NADPH fluorescence loss, qHTS | Potency, µM | 0.07% of 65,000 active
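Coupled assay in which S. mansoni TGR passes NADPH reducing equivalents via glutathione to Prx2, which reduces H2O2. Compounds were preincubated 15 min at room temperature with 25 nM TGR/50 nM Prx2 mix. Kinetic NADPH fluorescence loss (ex 365/em 450 nm) was monitored.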
Anthrax LT inh: qHTS Assay for Anthrax Lethal Toxin Internalization; Cells, anthrax lethal toxin internalization, FRET ratio (460/530); Potency, µM (top dose mostly 40 µM), actives largely listed as inhibitors; 0.67% of 70,000 active; AID 912, 2007; note: nearly all actives have a fitted effect of over 50% in size
AmpC nodet inh: Promiscuous and Specific Inhibitors of AmpC Beta-Lactamase (assay without detergent) | 1.8% of 71,000 active | Potency, µM (doses to about 28.7 µM) | P00811 | AmpC nitrocefin hydrolysis, absorbance 480 nm, no detergent
Target sequence (P00811 whole entry, looked up): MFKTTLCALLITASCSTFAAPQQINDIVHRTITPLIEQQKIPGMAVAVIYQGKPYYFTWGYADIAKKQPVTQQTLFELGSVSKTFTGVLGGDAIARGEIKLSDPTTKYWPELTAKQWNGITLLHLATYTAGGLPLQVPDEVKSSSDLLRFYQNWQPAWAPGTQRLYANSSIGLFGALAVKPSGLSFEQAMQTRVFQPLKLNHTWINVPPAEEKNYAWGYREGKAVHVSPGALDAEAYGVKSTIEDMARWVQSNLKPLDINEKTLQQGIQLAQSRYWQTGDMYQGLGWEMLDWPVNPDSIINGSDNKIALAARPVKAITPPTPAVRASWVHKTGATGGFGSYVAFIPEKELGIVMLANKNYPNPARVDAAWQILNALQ
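Enzyme, pH 7.0 phosphate. Compound titrations were pre-incubated with AmpC for 15 min at room temperature before nitrocefin (stock 800 uM) addition; product formation was recorded at 480 nm every 20 s for 4 min.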
AmpC inh det: Promiscuous and Specific Inhibitors of AmpC Beta-Lactamase (assay with detergent); purified AmpC, nitrocefin hydrolysis with detergent; Potency, µM (highest dose often 28.7 µM); 0.09% of 71,000 active; AID 584, 2007; active = well fitted curve in the direction sought with a large enough effect; inconclusive = small, poorly fitted or top-dose-only effect
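E. coli AmpC (5.3 nM) in 20 mM phosphate pH 7.0 with 0.01% Triton X-100, preincubated 15 min RT with compound; nitrocefin (2 uL of 800 uM stock) hydrolysis followed by 480 nm absorbance every 20 s over 4 min.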
Of the large screens only hits and unclear results are named; the others gave an inactive call; [ ] = remark or other dose. Unless noted, calls come from the whole dose curve.

O=C(NCc1ccc2c(c1)OCO2)c1cccc(C(=O)NCc2ccc3c(c2)OCO3)c1	Anthrax LT inh inconclusive, AmpC nodet inh inconclusive (no result: SmPrx2 inh)
COc1ccc(C)cc1NC(=O)c1nnn(Cc2cc(C)ccc2C)c1N	AmpC nodet inh 4µM[single pt active] (no result: SmPrx2 inh)
Cc1ccc(C)c(S(=O)(=O)Nc2ccccc2C(=O)Nc2cc(C)on2)c1	Anthrax LT inh inconclusive, AmpC nodet inh 6.3µM
COc1cccc(-n2c(Cc3cc(=O)[nH]c(=O)[nH]3)nnc2SCC(=O)N2CCCCC2)c1	AmpC nodet inh 4µM[single pt active]
O=C(CC1Oc2ccccc2NC1=O)NC1CC1 (configuration not stated)	none
CC[n+]1cc(-c2ccccc2)nc(N2CCOCC2)n1	AmpC nodet inh 16µM[single pt active]
Cc1ccc(NC(=O)CC2Oc3ccccc3NC2=O)c(C)c1 (configuration not stated)	AmpC nodet inh 4µM[single pt active]
COc1ccccc1NC(=O)CSc1nnc(Cn2c(=O)sc3ccccc32)n1C	AmpC nodet inh 4µM[single pt active]
OC(COc1ccc(Cl)cc1)CN1CCCCC1 (configuration not stated)	none
Cc1ccccc1NC(=O)CSc1nc(N)c(C#N)c(-c2cccs2)c1C#N	AmpC nodet inh 10µM
COC1=CC(=O)C[C@@H](C)[C@@]12Oc1c(Cl)c(OC)cc(OC)c1C2=O	none
COc1cccc(-c2ccc3ncnc(NCc4ccccc4OC)c3c2)c1	Anthrax LT inh 4µM, AmpC nodet inh 1.3µM, AmpC inh det 13µM
CC(C)[C@]1(O)[C@@H](OC(=O)c2ccc[nH]2)[C@]2(O)[C@@]3(C)C[C@@]4(O)O[C@@]5([C@H](O)[C@@H](C)CC[C@]35O)[C@]2(O)[C@]41C	none
O=C(c1ccc(Cl)cc1)c1ccccc1C(=O)N1CCOCC1	none
O=C=NC1CCCCC1	none (no result: SmPrx2 inh)
O=C(COC(=O)C1CCN(S(=O)(=O)c2cccs2)CC1)c1cc2ccccc2o1	AmpC nodet inh 10µM
CCCCCc1nnc(NC(=O)Cc2cccs2)s1	AmpC nodet inh 13µM
COc1ccc2c(c1)CN([C@H](C)[C@@H]1CC[C@@H]3[C@H]4CC[C@H]5C[C@@H](O)CC[C@@]5(C)[C@H]4CC[C@]31C)CO2	none
CC(C)C(C)C	none (no result: SmPrx2 inh)
COc1ccc(C)cc1NC(=O)c1nnn(CCc2ccccc2)c1N	AmpC nodet inh 4µM[single pt active]
COc1ccc(Cc2nnc(NC(=O)Cc3cccs3)s2)cc1OC	AmpC nodet inh 13µM
N[C@H](Cc1ccccc1)c1nn[nH]n1	none
N=C(N)SCCON1C(=O)c2ccccc2C1=O	none
COc1cccc(-c2ccc3ncnc(NCc4ccc(OC)cc4OC)c3c2)c1	Anthrax LT inh inconclusive, AmpC nodet inh 7.9µM, AmpC inh det 13µM
Cn1c(Cn2c(=O)sc3ccccc32)nnc1SCC(=O)N1CCOCC1	AmpC nodet inh 4µM[single pt active]
CCOC(=O)c1nnn(CC(=O)Nc2cc(Cl)ccc2C)c1C(=O)OCC	Anthrax LT inh 7.94µM
O=C(O)[C@H]1[C@H](C(=O)O)[C@H]2CC[C@@H]1O2	none
C=C(C)C(=O)OCC1CN2C(CCC(C)C2c2ccc(Br)cc2)C(=O)O1 (configuration not stated)	none (no result: SmPrx2 inh, AmpC nodet inh, AmpC inh det)
Oc1c(CN2CCc3ccccc3C2)cc(Cl)c2cccnc12	Anthrax LT inh inconclusive, AmpC nodet inh 2.5µM[single pt active]
CC(=O)C1=C(C)Nc2ncnn2C1c1cccc(OCc2ccccc2)c1 (configuration not stated)	AmpC nodet inh 3.98µM[single pt active]
Cc1ccc2c(c1)NC(=O)C(CC(=O)NCCCN1CCCC1)O2 (configuration not stated)	AmpC nodet inh 4µM[single pt active]
CCC1CCCN1Cn1cnc2c([nH]c3ccc(OC)cc32)c1=O (configuration not stated)	none
CCSC1(SCC)N=C(N)C2(C#N)C(c3ccccc3)NC3=C(CCC3)C12C#N (configuration not stated)	Anthrax LT inh inconclusive
C/C=C/OC(=O)NC(c1cccc(C)c1)[C@@]1(C(=O)OCC)CCCC1=O (some centres not stated)	none (no result: SmPrx2 inh, AmpC nodet inh, AmpC inh det)
O=[As](O)(O)c1ccc(N=Nc2ccc([As](=O)(O)O)cc2)cc1	SmPrx2 inh inconclusive
CC1=C(C(=O)OCc2ccccc2)C(c2cccnc2)n2ncnc2N1 (configuration not stated)	none
Cc1ccc(NC(=O)c2cc(C)on2)cc1	none
CCOc1ccc(-n2c(Cc3cc(=O)[nH]c(=O)[nH]3)nnc2SC(C)C(=O)OC)cc1 (configuration not stated)	none
O=C(NCCN1CCc2ccccc2C1)Nc1ccc(F)cc1	Anthrax LT inh inconclusive, AmpC nodet inh 3.98µM[single pt active]
Nc1ccc(-c2cc(N)n(-c3ccccc3)n2)cc1	Anthrax LT inh inconclusive
COc1ccc(C2C(C(C)=O)=C(C)Nc3ncnn32)cc1OC (configuration not stated)	Anthrax LT inh inconclusive
COc1ccccc1N1CCN(c2cc(=O)n(-c3ccc(Cl)cc3)c(=O)[nH]2)CC1	none
COCCCNC(=O)CC1Oc2ccccc2NC1=O (configuration not stated)	Anthrax LT inh inconclusive
Brc1ccc(-c2nnc3sc(CNC4CCCC4)cn23)cc1	AmpC nodet inh 3.98µM[single pt active]
COC(=O)C(C)Sc1nnc(Cc2cc(=O)[nH]c(=O)[nH]2)n1-c1cccc(OC)c1 (configuration not stated)	AmpC nodet inh 4µM[single pt active]
COc1cc(NS(=O)(=O)c2ccc(NC(=O)COc3ccccc3C)cc2)nc(OC)n1	AmpC nodet inh 13µM[single pt active]
COc1cccc(-c2ccc3ncnc(NCc4ccccc4)c3c2)c1	Anthrax LT inh inconclusive
CCCc1cc(C(=O)Nc2sc3c(c2C(=O)OCC)CCCC3)no1	AmpC nodet inh 4µM[single pt active]
O=C(Nc1ncc(Br)s1)C(Cc1ccccc1)n1cccc1 (configuration not stated)	Anthrax LT inh inconclusive, AmpC nodet inh 12.6µM
ClC(Cl)C(Cl)Cl	none (no result: SmPrx2 inh)
Cc1nc2ccccc2c2oc(C(=O)N3CCc4ccccc4C3)cc12	Anthrax LT inh 10µM
Cc1ccc(S(=O)(=O)C2(C(=O)Nc3ccc(F)cc3)CC2)cc1	none
O=C(Nc1cccnc1)C(Cc1ccccc1)n1cccc1 (configuration not stated)	none
C(=NC1CCCCC1)=NC1CCCCC1	Anthrax LT inh 3.98µM (no result: SmPrx2 inh)
Brc1ccc(-c2nnc3sc(CNCc4ccc5c(c4)OCO5)cn23)cc1	AmpC nodet inh 3.98µM[single pt active]
COCCNS(=O)(=O)c1ccc(C2CNC(=O)C2)cc1 (configuration not stated)	AmpC nodet inh 4µM[single pt active]
CCc1ccc(Cn2nnc(C(=O)Nc3ccc(OC)cc3OC)c2N)cc1	AmpC nodet inh 3.98µM[single pt active]
Cc1csc(NC(=O)C(CC(C)C)NS(=O)(=O)c2ccc3c(c2)oc(=O)n3C)n1 (configuration not stated)	AmpC nodet inh 4µM[single pt active]
N[C@H](Cc1c[nH]c2ccccc12)P(=O)(O)O	none
Cn1c(C(=O)NCCN2CCc3ccccc3C2)cc2c(=O)n(C)c3ccccc3c21	Anthrax LT inh 7.9µM
COc1ccc(OCC(O)CN2CCCCC2)cc1 (configuration not stated)	AmpC nodet inh 3.98µM[single pt active]
O=C(CSc1nc2ccccc2s1)c1sc2sc3ccccc3[n+]2c1O	Anthrax LT inh inconclusive, AmpC nodet inh 4µM[single pt active]
COc1cccc(Cn2nnc(C(=O)Nc3ccc(C)cc3)c2N)c1	AmpC nodet inh 4µM[single pt active]
CC1=C(C(=O)OC(C)C)C(c2ccccn2)n2ncnc2N1 (configuration not stated)	AmpC nodet inh 4µM[single pt active]

Screening results deposited in PubChem BioAssay by National Center for Advancing Translational Sciences (NCATS).
